Structures are written as SMILES. Structures can show the parent of a compound that is named as a salt.
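Further: viability read by CCK-8 kit in 96-well plates, part of a combination screen pairing lipid-metabolism-targeting compounds with erastin.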

The assay relates to HCC1937. The assay can be described thus: relative cell viability, compound + erastin, vs DMSO (fraction of DMSO control); higher = less growth inhibition. To be noted: 72 h.
In the case of `c1cc(-c2cnn3cc(-c4ccc(OCCN5CCCCC5)cc4)cnc23)ccn1` [Dorsomorphin] + CCOc1ccccc1-n1c(C(C)N2CCN(C(=O)COc3ccc(Cl)cc3)CC2)nc2ccccc2c1=O [erastin], the relative cell viability amounted to 0.137.

As to `COc1ccc2c(c1)c(CC(=O)O)c(C)n2C(=O)c1ccc(Cl)cc1` [Indometacin] + CCOc1ccccc1-n1c(C(C)N2CCN(C(=O)COc3ccc(Cl)cc3)CC2)nc2ccccc2c1=O [erastin], the relative cell viability was 0.941.

`O=c1oc2ccccc2cc1O` [3-Hydroxycoumarin] + CCOc1ccccc1-n1c(C(C)N2CCN(C(=O)COc3ccc(Cl)cc3)CC2)nc2ccccc2c1=O [erastin]: the relative cell viability is 0.61.

For `O=C(Nc1ccccc1)N1CCN(c2nc(-c3ccccc3)ns2)CC1` + CCOc1ccccc1-n1c(C(C)N2CCN(C(=O)COc3ccc(Cl)cc3)CC2)nc2ccccc2c1=O [erastin], the relative cell viability was determined as 0.559.

Consider `COc1ccc(C(=O)/C=C/c2ccccc2)cc1` [4'-Methoxychalcone] + CCOc1ccccc1-n1c(C(C)N2CCN(C(=O)COc3ccc(Cl)cc3)CC2)nc2ccccc2c1=O [erastin], for which the relative cell viability came out at 0.54.

Consider `Nc1ncnc2c1ncn2[C@@H]1O[C@H](COP(=O)(O)O)[C@@H](O)[C@H]1O` [Adenosine 5'-monophosphate] + CCOc1ccccc1-n1c(C(C)N2CCN(C(=O)COc3ccc(Cl)cc3)CC2)nc2ccccc2c1=O [erastin], for which the relative cell viability is 0.642.

Consider `NC(N)=NN=Cc1cccc(Cl)c1Cl` [Raphin1] + CCOc1ccccc1-n1c(C(C)N2CCN(C(=O)COc3ccc(Cl)cc3)CC2)nc2ccccc2c1=O [erastin], for which the relative cell viability worked out at 0.556.

For the compound `CC(=O)c1c(C)cc2cccc(O)c2c1O` [Nepodin] + CCOc1ccccc1-n1c(C(C)N2CCN(C(=O)COc3ccc(Cl)cc3)CC2)nc2ccccc2c1=O [erastin], the relative cell viability was determined as 0.7.

On to `CS(=O)(=O)c1ccc(-c2nnc(/C=C/c3nnc(-c4ccc(C#N)cc4)o3)n2-c2ccccc2Cl)nc1` + CCOc1ccccc1-n1c(C(C)N2CCN(C(=O)COc3ccc(Cl)cc3)CC2)nc2ccccc2c1=O [erastin], for which the relative cell viability worked out at 0.735.

Consider `O=C(Nc1cnccc1Cl)N1CCN(Cc2ccc3c(c2)OC(F)(F)O3)CC1` + CCOc1ccccc1-n1c(C(C)N2CCN(C(=O)COc3ccc(Cl)cc3)CC2)nc2ccccc2c1=O [erastin], for which the relative cell viability was found to be 0.486.

As to `CCCc1c(OCCCOc2ccc(OCC(=O)O)cc2)ccc(C(C)=O)c1O` + CCOc1ccccc1-n1c(C(C)N2CCN(C(=O)COc3ccc(Cl)cc3)CC2)nc2ccccc2c1=O [erastin], the relative cell viability was 0.752.

With `C=C(C)[C@@H]1CC[C@]2(CO)CC[C@]3(C)[C@H](CC[C@@H]4[C@@]5(C)CC[C@H](O)C(C)(C)[C@@H]5CC[C@]43C)[C@@H]12` [Betulin] + CCOc1ccccc1-n1c(C(C)N2CCN(C(=O)COc3ccc(Cl)cc3)CC2)nc2ccccc2c1=O [erastin], the relative cell viability was found to be 0.524.

On to `CCc1c(-c2ccccc2)c(-c2ccccc2)nn1-c1ccccc1-c1cccc(OCC(=O)O)c1` + CCOc1ccccc1-n1c(C(C)N2CCN(C(=O)COc3ccc(Cl)cc3)CC2)nc2ccccc2c1=O [erastin], for which the relative cell viability came out at 0.84.

In the case of `CC1(N)CCN(c2cnc(-c3cccc(Cl)c3Cl)c(N)n2)CC1` [SHP099 hydrochloride] + CCOc1ccccc1-n1c(C(C)N2CCN(C(=O)COc3ccc(Cl)cc3)CC2)nc2ccccc2c1=O [erastin], the relative cell viability was determined as 0.729.

As for `C[C@@H]1O[C@@H](O[C@H]2[C@H](Oc3cc(O)c4c(c3)O[C@H](c3ccc(O)cc3)CC4=O)O[C@H](CO)[C@@H](O)[C@@H]2O)[C@H](O)[C@H](O)[C@H]1O` [Naringin] + CCOc1ccccc1-n1c(C(C)N2CCN(C(=O)COc3ccc(Cl)cc3)CC2)nc2ccccc2c1=O [erastin], the relative cell viability was determined as 0.902.

As for `C[C@@H](Nc1nc(N[C@H](C)C(F)(F)F)nc(-c2cccc(Cl)n2)n1)C(F)(F)F` [Vorasidenib] + CCOc1ccccc1-n1c(C(C)N2CCN(C(=O)COc3ccc(Cl)cc3)CC2)nc2ccccc2c1=O [erastin], the relative cell viability is 0.607.

With `O=C(Oc1ccc([N+](=O)[O-])cc1)N1CCN(Cc2cccc(Oc3ccccc3)c2)CC1` + CCOc1ccccc1-n1c(C(C)N2CCN(C(=O)COc3ccc(Cl)cc3)CC2)nc2ccccc2c1=O [erastin], the relative cell viability amounted to 0.199.

As to `O=C(CN1CCN(C(=O)c2ccco2)CC1)Nc1cc(C(F)(F)F)ccc1Cl` + CCOc1ccccc1-n1c(C(C)N2CCN(C(=O)COc3ccc(Cl)cc3)CC2)nc2ccccc2c1=O [erastin], the relative cell viability stood at 0.638.

Consider `O=C(Nc1ccncc1)c1cc([N+](=O)[O-])ccc1Cl` + CCOc1ccccc1-n1c(C(C)N2CCN(C(=O)COc3ccc(Cl)cc3)CC2)nc2ccccc2c1=O [erastin], for which the relative cell viability came out at 0.47.

Turning to `CC(C)[C@H]1CC[C@H](C(=O)N[C@H](Cc2ccccc2)C(=O)O)CC1` [Nateglinide] + CCOc1ccccc1-n1c(C(C)N2CCN(C(=O)COc3ccc(Cl)cc3)CC2)nc2ccccc2c1=O [erastin], the relative cell viability is 0.666.

As for `CCOc1cc(CC(=O)N[C@@H](CC(C)C)c2ccccc2N2CCCCC2)ccc1C(=O)O` [Repaglinide] + CCOc1ccccc1-n1c(C(C)N2CCN(C(=O)COc3ccc(Cl)cc3)CC2)nc2ccccc2c1=O [erastin], the relative cell viability came to 0.711.

Regarding `Cn1nc(C(=O)N(Cc2ccccc2)Cc2ccc(C(=O)O)cc2)c2c1-c1cc(Cl)ccc1OC2` [Nidufexor] + CCOc1ccccc1-n1c(C(C)N2CCN(C(=O)COc3ccc(Cl)cc3)CC2)nc2ccccc2c1=O [erastin], the relative cell viability was determined as 0.638.

Take `CN(C)c1cccc(-c2c3c(=O)n(-c4ccccc4Cl)[nH]c3cc(=O)n2C)c1` + CCOc1ccccc1-n1c(C(C)N2CCN(C(=O)COc3ccc(Cl)cc3)CC2)nc2ccccc2c1=O [erastin]: the relative cell viability was determined as 0.61.

As to `CC1(C)C[C@H]2C3=CC[C@@H]4[C@@]5(C)CC[C@H](O)[C@@](C)(CO)[C@@H]5CC[C@@]4(C)[C@]3(C)C[C@H](O)[C@@]2(CO)[C@@H](O)[C@@H]1O` [Gymnemagenin] + CCOc1ccccc1-n1c(C(C)N2CCN(C(=O)COc3ccc(Cl)cc3)CC2)nc2ccccc2c1=O [erastin], the relative cell viability came out at 0.918.

Take `CN(C)C(=O)Nc1cccc(-c2ccc(N(C)C)cc2)c1` [Atglistatin] + CCOc1ccccc1-n1c(C(C)N2CCN(C(=O)COc3ccc(Cl)cc3)CC2)nc2ccccc2c1=O [erastin]: the relative cell viability came to 0.438.

On to `O=C(OC(C(F)(F)F)C(F)(F)F)N1CCC(C(O)(c2ccc3c(c2)OCO3)c2ccc3c(c2)OCO3)CC1` + CCOc1ccccc1-n1c(C(C)N2CCN(C(=O)COc3ccc(Cl)cc3)CC2)nc2ccccc2c1=O [erastin], for which the relative cell viability is 0.53.

For `CC(C)(C)NC(=O)[C@H]1CC[C@H]2[C@@H]3CC[C@H]4NC(=O)C=C[C@]4(C)[C@H]3CC[C@]12C` [Finasteride] + CCOc1ccccc1-n1c(C(C)N2CCN(C(=O)COc3ccc(Cl)cc3)CC2)nc2ccccc2c1=O [erastin], the relative cell viability was 0.873.

For the compound `CC(O)(CC(=O)O)CC(=O)O` [Meglutol] + CCOc1ccccc1-n1c(C(C)N2CCN(C(=O)COc3ccc(Cl)cc3)CC2)nc2ccccc2c1=O [erastin], the relative cell viability stood at 0.708.

Consider `CN(C(=O)n1cnc(-c2ccc[n+]([O-])c2)c1)C1CCCCC1` + CCOc1ccccc1-n1c(C(C)N2CCN(C(=O)COc3ccc(Cl)cc3)CC2)nc2ccccc2c1=O [erastin], for which the relative cell viability was 0.427.

Regarding `CN1CC(O)C2=C/C(=N/NC(N)=O)C(=O)C=C21` (stereo not drawn) [Carbazochrome] + CCOc1ccccc1-n1c(C(C)N2CCN(C(=O)COc3ccc(Cl)cc3)CC2)nc2ccccc2c1=O [erastin], the relative cell viability is 0.484.

As for `Cc1cnc(C(=O)NCCc2ccc(S(=O)(=O)NC(=O)NC3CCCCC3)cc2)cn1` [Glipizide] + CCOc1ccccc1-n1c(C(C)N2CCN(C(=O)COc3ccc(Cl)cc3)CC2)nc2ccccc2c1=O [erastin], the relative cell viability stood at 0.732.

For `c1ccc([C@H]2CN3CCSC3=N2)cc1` [Levamisole hydrochloride] + CCOc1ccccc1-n1c(C(C)N2CCN(C(=O)COc3ccc(Cl)cc3)CC2)nc2ccccc2c1=O [erastin], the relative cell viability was 0.768.

With `COC(=O)/C=C/c1cccc(N(Cc2ccc(-c3ccc(N(C)C)cc3)cc2)C(=O)C2CCCCC2)c1` [Fexaramine] + CCOc1ccccc1-n1c(C(C)N2CCN(C(=O)COc3ccc(Cl)cc3)CC2)nc2ccccc2c1=O [erastin], the relative cell viability was determined as 0.5.

Turning to `CN(CCOc1ccc(CC2SC(=O)NC2=O)cc1)c1ccccn1` (stereo not drawn) [Rosiglitazone maleate] + CCOc1ccccc1-n1c(C(C)N2CCN(C(=O)COc3ccc(Cl)cc3)CC2)nc2ccccc2c1=O [erastin], the relative cell viability was 0.824.

For the compound `O=C(NNc1ccccc1)c1ccncc1` [PluriSln 1] + CCOc1ccccc1-n1c(C(C)N2CCN(C(=O)COc3ccc(Cl)cc3)CC2)nc2ccccc2c1=O [erastin], the relative cell viability is 0.518.

`N#Cc1ccc(Oc2cccc(NC(=O)Nc3ccc(Cl)c(C(F)(F)F)c3)c2)cc1` + CCOc1ccccc1-n1c(C(C)N2CCN(C(=O)COc3ccc(Cl)cc3)CC2)nc2ccccc2c1=O [erastin]: the relative cell viability was determined as 0.0713.

Turning to `CC(C)CCC[C@@H](C)[C@H]1CC[C@H]2[C@@H]3CC=C4C[C@@H](O)CC[C@]4(C)[C@H]3CC[C@]12C` [Cholesterol] + CCOc1ccccc1-n1c(C(C)N2CCN(C(=O)COc3ccc(Cl)cc3)CC2)nc2ccccc2c1=O [erastin], the relative cell viability turned out to be 0.901.

As to `COc1ccc(-n2c(SCCCN3C(=O)c4cccc5cccc(c45)C3=O)nnc2-c2ccncc2)cc1` + CCOc1ccccc1-n1c(C(C)N2CCN(C(=O)COc3ccc(Cl)cc3)CC2)nc2ccccc2c1=O [erastin], the relative cell viability turned out to be 0.437.

For the origin of these results see the supplement of paper PMC9492666.
